# Experimental data as given in PubChem BioAssay (NCI).
# This is part of a sample that, as a whole, favours compounds with a hit. Of some 79,000 tested, about 15% had one in any assay. Unmarked numbers belong to inactive results. No stated cut-off is given here; in the data, active means growth inhibition above about 70%; inactive means the rest.
# Test: NCI Yeast Anticancer Drug Screen. Data for the rad50 strain (AID 155);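 further: 0% = growth of vehicle-only cultures of the same strain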
# Details: S. cerevisiae rad50 strain growth inhibition; at 50.0 µM; active compounds read high
# Procedure, shortened: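 Relative growth inhibition (compound vs vehicle) was measured in yeast with a defined repair-gene alteration.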
row,SMILES,growth inhibition
1,CC(=O)O[C@H]1CC[C@@]2(C)[C@@H](CC[C@@H]3[C@@H]2CC(=O)[C@]2(C)[C@@H]4[C@H](C[C@@H]32)O[C@]2(CC[C@@H](C)CO2)[C@H]4C)C1,-11.7%
2,CCCCN(CCCC)CCCNC(=S)Nc1ccccc1,-3.25%
3,C/C(=C\c1ccccc1)C(O)C(=O)c1nc2ccc(Cl)cc2[nH]c1=O (stereo not given),10.3%
4,CC(c1ccccc1)C(C)(C)O (stereo not given),10.2%
5,O=[N+]([O-])c1ccc(Oc2ccc(Cl)cc2)cc1,16.9%
6,Cc1cc2c(cc1[N+](=O)[O-])OCCO2,11.3%
7,O=C(O)c1c(F)c(F)c(-c2c(F)c(F)c(C(=O)O)c(C(=O)O)c2F)c(F)c1C(=O)O,1.5%
8,CCOC(=O)NC(=O)c1cn(CCN2CCN(C(=O)NCCCCCCNC(=O)N3CCN(CCn4cc(C(=O)NC(=O)OCC)c(=O)[nH]c4=O)CC3)CC2)c(=O)[nH]c1=O,-12.3%
9,CCCCCCCCC(=O)c1c(OC)oc(C=O)cc1=O,-0.5%
10,CCOC(CN(Cc1ccccc1)CC(OCC)OCC)OCC,12.7%
11,CCOC(CNCCC(=O)OC)OCC,-31.9%
12,Cc1cc(C)cc(N=Nc2c(N)nc(N)[nH]c2=O)c1,4.85%
13,O=C(N/N=C/c1ccc(Cl)cc1Cl)c1cccc([N+](=O)[O-])c1,0.65%
14,OCCCCC(c1ccc(O)cc1)c1ccc(O)cc1,17%
15,O=C(O)CC(c1ccccc1)C(CC(=O)O)c1ccccc1.[NH-]C1CCCCC1[NH-].[Pt+2] (stereo not given),37.2%
16,Cc1cccc(C)c1NC=O,4.7%
17,C[N+](C)([O-])Cc1ccccc1,-12.9%
18,CC(=O)/C(=C/c1ccco1)CC(=O)O,-15.1%
19,O=C(OCCCCCCCCOC(=O)c1cccc([N+](=O)[O-])c1)c1cccc([N+](=O)[O-])c1,20.9%
20,C(=C\c1nc2ncccn2n1)/c1ccccc1,16.4%

row,SMILES,growth inhibition
1,O=Cc1cc(C(=O)c2ccccn2)c2cc(Cl)cc(Cl)c2n1,8.05%
2,CCC(=O)C(=O)C1CCCCC1=O (stereo not given),-2.4%
3,O=C(N1CCOCC1)C12OC3CC(CC(C3)O1)O2,8.5%
4,O=CC1(CCc2ccccc2)NC(=O)NC1=O (stereo not given),5.3%
5,NC(=O)c1ncc[nH]c1=O,-0.65%
6,CCC(C(O)c1ccc(Cl)cc1)[N+](=O)[O-] (stereo not given),29.9%
7,O=C1C(=C(c2ccc([N+](=O)[O-])cc2)N2CCOCC2)C(=O)c2ccccc21,8.9%
8,CC(=O)NNC(=O)c1ccccc1CO,-18.8%
9,CCCC(C)CCCC(=O)c1ccc2cc(OC)ccc2c1 (stereo not given),-34.2%
10,NC(=S)NNC(=O)c1ccc([N+](=O)[O-])cc1,10.4%
11,C1=Nc2ccccc2/C1=C/C=C/c1ccccc1,24.6%
12,Nc1ccc(C(C(=O)O)c2ccccc2)cc1 (stereo not given),10.4%
13,Cc1ccc(C(=O)Nc2ccc(CP(=O)(O)O)cc2CP(=O)(O)O)cc1N,-25.1%
14,COc1ccc2c(c1)OC1(OCCO1)[C@@H]1C2CC[C@@]2(C)C1CCC21OCCO1 (stereo not given in full),48.2%
15,CC(C)c1nc2c(c(=O)o1)CCS2,-5.5%
16,Cc1nc2ccc(C(F)(F)F)cc2nc1Nc1ccc(Cl)c(Cl)c1,20.2%
17,O=c1[nH]c(=O)c2ncn(-c3ccc(Cl)cc3)c2[nH]1,-7.35%
18,COC1=CC(=O)N(C)C(O)C1(C#N)OC1OC(CO)C(O)C(O)C1O (stereo not given),5.25%
19,Cc1c(-c2ccccc2)[nH]c2ccc(Cl)cc2c1=O,-7.5%
20,O=[N+]([O-])c1ccc2c(Cl)[nH]nc2c1,35.1%
